These results are taken from ChEMBL document CHEMBL1961873, “Compounds: GSK PKIS; Assays: Nanosyn kinase panel” (2012).

Structures are written as SMILES.

Sequence of Mast/stem cell growth factor receptor Kit (Homo sapiens), P10721 [V560G] (P10721 whole entry V560G): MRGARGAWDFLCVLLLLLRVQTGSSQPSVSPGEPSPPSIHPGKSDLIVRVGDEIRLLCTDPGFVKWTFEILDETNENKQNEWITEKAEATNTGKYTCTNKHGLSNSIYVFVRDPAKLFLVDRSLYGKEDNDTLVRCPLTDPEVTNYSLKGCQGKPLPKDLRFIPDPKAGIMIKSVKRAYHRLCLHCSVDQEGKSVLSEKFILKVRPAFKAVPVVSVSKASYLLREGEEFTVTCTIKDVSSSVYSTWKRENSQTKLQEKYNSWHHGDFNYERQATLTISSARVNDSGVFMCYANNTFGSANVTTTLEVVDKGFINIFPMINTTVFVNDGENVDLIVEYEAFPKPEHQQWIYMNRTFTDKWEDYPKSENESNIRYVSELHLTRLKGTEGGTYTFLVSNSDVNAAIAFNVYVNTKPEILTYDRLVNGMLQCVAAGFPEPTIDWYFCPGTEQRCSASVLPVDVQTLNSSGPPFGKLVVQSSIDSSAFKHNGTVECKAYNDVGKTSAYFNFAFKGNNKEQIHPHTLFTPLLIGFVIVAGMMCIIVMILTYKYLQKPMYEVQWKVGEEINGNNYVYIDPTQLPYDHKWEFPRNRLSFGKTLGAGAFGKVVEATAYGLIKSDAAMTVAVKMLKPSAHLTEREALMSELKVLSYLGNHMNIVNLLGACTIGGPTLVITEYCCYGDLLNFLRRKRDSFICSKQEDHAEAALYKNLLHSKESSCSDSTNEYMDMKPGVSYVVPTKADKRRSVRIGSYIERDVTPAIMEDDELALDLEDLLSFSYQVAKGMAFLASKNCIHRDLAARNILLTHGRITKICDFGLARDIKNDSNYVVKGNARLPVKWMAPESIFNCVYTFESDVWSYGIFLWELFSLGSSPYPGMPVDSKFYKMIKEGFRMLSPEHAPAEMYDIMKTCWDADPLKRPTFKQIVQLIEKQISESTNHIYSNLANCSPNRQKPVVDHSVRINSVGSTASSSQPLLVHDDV

The subject of one assay is Mast/stem cell growth factor receptor Kit (Homo sapiens), P10721 [V560G]. As to conditions: at 0.1 µM.
Usually inhibition stands for the relative decrease from the control value, in per cent. For `CCn1cc(-c2ccnc3[nH]ccc23)c(-c2cccc(NC(=O)Nc3ccc(OCc4ccccc4)cc3)c2)n1`, the inhibition was -1.87%.

As to `Cc1cccc(Nc2ncc(-c3ccccc3)o2)c1`, the inhibition amounted to 6.79%.

In the case of `Nc1nc(-c2ccc(F)cc2)c(-c2ccc3ncccc3n2)s1`, the inhibition stood at 2.59%.

Regarding `FC(F)(F)c1cccc(-c2nn3ncccc3c2-c2ccnc(Nc3ccc4c(c3)OCCO4)n2)c1`, the inhibition was -1%.

On to `CNC(=O)c1cncc(/C=C/c2ccccc2Cl)c1`, for which the inhibition was found to be 2.25%.

On to `O=C(O[C@H]1CN[C@H](C#Cc2cc3ncnc(Nc4ccc(Cc5ccccc5)cc4)c3s2)C1)N1CCOCC1`, for which the inhibition was -0.42%.

For the compound `COc1ccc(-c2nn3ncccc3c2-c2ccnc(Nc3ccc4c(c3)OCCO4)n2)cc1`, the inhibition came out at 9.03%.

In the case of `CCNC(=O)O[C@H]1CN[C@H](C#Cc2cc3ncnc(Nc4ccc(OCc5cccc(F)c5)c(Cl)c4)c3s2)C1`, the inhibition was determined as 0.45%.

On to `COc1ccc(-c2oc3ncnc(N)c3c2-c2ccc(NC(=O)Nc3cc(C(F)(F)F)ccc3F)cc2)cc1`, for which the inhibition was 25.5%.

`CCn1c(-c2nonc2N)nc2cnc(Oc3cccc(NC(=O)c4ccc(N(C)C)cc4)c3)cc21`: the inhibition is -2.78%.

As to `CCn1c(-c2nonc2N)nc2c(C#CC(C)(C)O)nc(OC[C@H](N)c3ccccc3)cc21`, the inhibition was 3.28%.

For the compound `Fc1ccc(-c2nn3ncccc3c2-c2ccnc(Nc3ccc4c(c3)OCCO4)n2)cc1`, the inhibition amounted to 16.3%.

In the case of `COc1cccc(-c2c[nH]c3c(N/N=C/c4ccncc4)ncnc23)c1`, the inhibition was 4.19%.

`O=C(Nc1n[nH]c2cc(-c3ccc(F)cc3)ccc12)C1CC1`: the inhibition is -2.61%.

For the compound `Clc1ccc(-c2nn3ncccc3c2-c2ccnc(Nc3ccccc3)n2)cc1`, the inhibition came to 3.31%.

On to `c1ccc(COc2ccc(Nc3ncnc4ccc(-c5ccco5)cc34)cc2)cc1`, for which the inhibition came to 2.08%.

As to `N#Cc1c(NC(=O)c2ccc(F)cc2)sc2c1CCCC2`, the inhibition is -0.83%.

As for `COc1cc(/C=N/Nc2ncnc3[nH]ncc23)ccc1O`, the inhibition was 1.4%.

As to `Nc1nc(-c2cccc(Cl)c2)c(-c2ccc3ncccc3n2)s1`, the inhibition is -0.42%.

For the compound `COc1cc2ncn(-c3cc(OCc4ccccc4C(F)(F)F)c(C(=O)N(C)C)s3)c2cc1OC`, the inhibition was -2.81%.

For `COC(=O)Nc1nc2ccc(S(=O)(=O)c3ccc(NC(=O)Nc4cc(C(F)(F)F)ccc4F)cc3)cc2[nH]1`, the inhibition is -0.14%.

Consider `COc1ccc(-c2cc3c(N)ncnc3o2)cc1`, for which the inhibition stood at 4.17%.

On to `COc1cc(N2CCN(C(C)C)CC2)ccc1Nc1nc(Nc2ccc(F)cc2C(N)=O)c2cc[nH]c2n1`, for which the inhibition was -1.89%.

In the case of `CC1=C(C(=O)Nc2cc(Cl)c3[nH]ncc3c2)C(c2ccc(C(F)(F)F)cc2)CC(=O)N1` (stereo unspecified), the inhibition was -1.27%.

`CC(=O)NCc1cccc(C#Cc2cncnc2Nc2ccc(OCc3cccc(F)c3)c(Cl)c2)c1`: the inhibition came to 1.82%.

With `CCn1c(-c2nonc2N)nc2c(C#CC(C)(C)O)ncc(OC3CCNCC3)c21`, the inhibition is -0.47%.

With `NS(=O)(=O)c1ccc(Nc2ncc(-c3ccccc3)o2)cc1`, the inhibition was 9.24%.

Turning to `CCCN(CCS(C)(=O)=O)Cc1ccc(-c2ccc3ncnc(Nc4ccc(OCc5cccc(F)c5)c(Cl)c4)c3c2)o1`, the inhibition is 1.8%.

With `CN1CCC(n2cnc(-c3ccc(F)cc3)c2-c2ccnc(Nc3ccccc3)n2)CC1`, the inhibition is -1.35%.

In the case of `COc1ccc(CNC(=O)c2ccc(-c3cc(-c4nnc(C)o4)ccc3C)cc2)cc1`, the inhibition was determined as 4.68%.

`COc1cc(Nc2nccc(Nc3ccc4c(C)n[nH]c4c3)n2)cc(OC)c1OC`: the inhibition stood at 13.1%.

With `CN1CCC(n2cnc(-c3ccc(F)cc3)c2-c2ccnc(N)n2)CC1`, the inhibition is -0.68%.

For `COc1ccc2c(-c3ccnc(Nc4cccc(OC(F)(F)F)c4)n3)cnn2n1`, the inhibition was -0.57%.

A further assay shares this test system. As to conditions: at 1 µM.
As for `CCn1cc(-c2ccnc3[nH]ccc23)c(-c2cccc(NC(=O)Nc3ccc(OCc4ccccc4)cc3)c2)n1`, the inhibition was -1.14%.

Consider `Cc1cccc(Nc2ncc(-c3ccccc3)o2)c1`, for which the inhibition was found to be 53%.

`Nc1nc(-c2ccc(F)cc2)c(-c2ccc3ncccc3n2)s1`: the inhibition is 2.66%.

Take `FC(F)(F)c1cccc(-c2nn3ncccc3c2-c2ccnc(Nc3ccc4c(c3)OCCO4)n2)c1`: the inhibition was determined as 5.35%.

Consider `CNC(=O)c1cncc(/C=C/c2ccccc2Cl)c1`, for which the inhibition was 8.8%.

As for `O=C(O[C@H]1CN[C@H](C#Cc2cc3ncnc(Nc4ccc(Cc5ccccc5)cc4)c3s2)C1)N1CCOCC1`, the inhibition was -0.08%.

With `COc1ccc(-c2nn3ncccc3c2-c2ccnc(Nc3ccc4c(c3)OCCO4)n2)cc1`, the inhibition was 61.7%.

`CCNC(=O)O[C@H]1CN[C@H](C#Cc2cc3ncnc(Nc4ccc(OCc5cccc(F)c5)c(Cl)c4)c3s2)C1`: the inhibition worked out at 5%.

Consider `COc1ccc(-c2oc3ncnc(N)c3c2-c2ccc(NC(=O)Nc3cc(C(F)(F)F)ccc3F)cc2)cc1`, for which the inhibition was 78.6%.

For the compound `CCn1c(-c2nonc2N)nc2cnc(Oc3cccc(NC(=O)c4ccc(N(C)C)cc4)c3)cc21`, the inhibition is 2.28%.

Take `CCn1c(-c2nonc2N)nc2c(C#CC(C)(C)O)nc(OC[C@H](N)c3ccccc3)cc21`: the inhibition was -0.5%.

For `Fc1ccc(-c2nn3ncccc3c2-c2ccnc(Nc3ccc4c(c3)OCCO4)n2)cc1`, the inhibition was 64.5%.

On to `COc1cccc(-c2c[nH]c3c(N/N=C/c4ccncc4)ncnc23)c1`, for which the inhibition was 19.6%.

For `O=C(Nc1n[nH]c2cc(-c3ccc(F)cc3)ccc12)C1CC1`, the inhibition worked out at 0.08%.

With `Clc1ccc(-c2nn3ncccc3c2-c2ccnc(Nc3ccccc3)n2)cc1`, the inhibition came out at 39.8%.

Consider `c1ccc(COc2ccc(Nc3ncnc4ccc(-c5ccco5)cc34)cc2)cc1`, for which the inhibition came to 1.66%.

Regarding `N#Cc1c(NC(=O)c2ccc(F)cc2)sc2c1CCCC2`, the inhibition was 0.9%.

Turning to `COc1cc(/C=N/Nc2ncnc3[nH]ncc23)ccc1O`, the inhibition turned out to be 6.17%.

For `Nc1nc(-c2cccc(Cl)c2)c(-c2ccc3ncccc3n2)s1`, the inhibition was -0.36%.

Take `COc1cc2ncn(-c3cc(OCc4ccccc4C(F)(F)F)c(C(=O)N(C)C)s3)c2cc1OC`: the inhibition stood at 1.25%.

For `COC(=O)Nc1nc2ccc(S(=O)(=O)c3ccc(NC(=O)Nc4cc(C(F)(F)F)ccc4F)cc3)cc2[nH]1`, the inhibition worked out at 0.67%.

For `COc1ccc(-c2cc3c(N)ncnc3o2)cc1`, the inhibition is 2.93%.

As to `COc1cc(N2CCN(C(C)C)CC2)ccc1Nc1nc(Nc2ccc(F)cc2C(N)=O)c2cc[nH]c2n1`, the inhibition was -1.36%.

In the case of `CC1=C(C(=O)Nc2cc(Cl)c3[nH]ncc3c2)C(c2ccc(C(F)(F)F)cc2)CC(=O)N1` (stereo unspecified), the inhibition is -0.62%.

Regarding `CC(=O)NCc1cccc(C#Cc2cncnc2Nc2ccc(OCc3cccc(F)c3)c(Cl)c2)c1`, the inhibition was -0.41%.

As for `CCn1c(-c2nonc2N)nc2c(C#CC(C)(C)O)ncc(OC3CCNCC3)c21`, the inhibition was 0.39%.

As for `NS(=O)(=O)c1ccc(Nc2ncc(-c3ccccc3)o2)cc1`, the inhibition is 52.5%.

As for `CCCN(CCS(C)(=O)=O)Cc1ccc(-c2ccc3ncnc(Nc4ccc(OCc5cccc(F)c5)c(Cl)c4)c3c2)o1`, the inhibition is 3.3%.

Turning to `CN1CCC(n2cnc(-c3ccc(F)cc3)c2-c2ccnc(Nc3ccccc3)n2)CC1`, the inhibition worked out at 4.06%.

For `COc1ccc(CNC(=O)c2ccc(-c3cc(-c4nnc(C)o4)ccc3C)cc2)cc1`, the inhibition stood at 4.58%.

Regarding `COc1cc(Nc2nccc(Nc3ccc4c(C)n[nH]c4c3)n2)cc(OC)c1OC`, the inhibition amounted to 57.9%.

As for `CN1CCC(n2cnc(-c3ccc(F)cc3)c2-c2ccnc(N)n2)CC1`, the inhibition amounted to 3.94%.

Consider `COc1ccc2c(-c3ccnc(Nc4cccc(OC(F)(F)F)c4)n3)cnn2n1`, for which the inhibition amounted to 5.63%.
